PubChem BioAssay AID1159580 (chemical genetic matrix, 2015)
Hit rate of the full screen: of about 5,500 compounds, about 2,000 (36%) were called active. About 18% were inconclusive and are not listed. Rule as the data show it: active = normalized growth mostly below about 0.91 (no sharp cut-off); inconclusive = no clear call, values can overlap the other calls; inactive = mostly above about 0.92. Some of the results follow.

Experiment: chemical genetic growth profiling, strain panel (AID 1159580);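 also: tested at 20 µM; growth read once vehicle control cultures reached saturation at 30 °C; 1 = growth at the plate median or of vehicle wells; lower values mean less growth of the strain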
Conditions: S. cerevisiae deletion strains, growth OD

Measured: normalized growth

CCCCCc1ccc(S(=O)(=O)Nc2ncc(C)cc2Br)cc1
inactive: locus YAR019C, strain CDC15, hits give low values 0.955 | locus YBL105C, strain PKC1, hits give low values 0.953 | locus YBR135W, strain CKS1, hits give low values 0.942 | locus YBR136W, strain MEC1, hits give low values 0.952 | locus YBR160W, strain CDC28, hits give low values 0.947 | locus YDL017W, strain CDC7, hits give low values 0.953 | locus YDL028C, strain MPS1, hits give low values 0.953 | locus YDL101C, strain DUN1, hits give low values 0.962 | locus YDL108W, strain KIN28, hits give low values 0.951 | locus YDL132W, strain cdc53, hits give low values 0.962 | locus YDL214C, strain PRR2, hits give low values 0.832 | locus YDR052C, strain DBF4, hits give low values 0.962 | locus YDR054C, strain cdc34, hits give low values 0.945 | locus YDR226W, strain ADK1, hits give low values 0.959 | locus YDR477W, strain SNF1, hits give low values 0.873 | locus YER123W, strain YCK3, hits give low values 0.835 | locus YER133W, strain GLC7, hits give low values 0.884 | locus YFL009W, strain cdc4, hits give low values 0.957 | locus YFL029C, strain CAK1, hits give low values 0.949 | locus YFR003C, strain YPI1, hits give low values 0.959 | locus YFR019W, strain FAB1, hits give low values 0.939 | locus YFR028C, strain CDC14, hits give low values 0.95 | locus YGR040W, strain KSS1, hits give low values 0.865 | locus YGR052W, strain FMP48, hits give low values 0.847 | locus YGR092W, strain DBF2, hits give low values 0.769 | locus YHR079C, strain IRE1, hits give low values 0.835 | locus YHR082C, strain KSP1, hits give low values 0.857 | locus YHR205W, strain SCH9, hits give low values 0.702 | locus YIL147C, strain SLN1, hits give low values 0.96 | locus YJL095W, strain BCK1, hits give low values 0.789 | locus YJL128C, strain PBS2, hits give low values 0.852 | locus YJL157C, strain FAR1, hits give low values 0.863 | locus YJR016C, strain ILV3, hits give low values 0.96 | locus YJR066W, strain TOR1 (second series), hits give low values 0.856 | locus YJR066W, strain TOR1, hits give low values 0.906 | locus YKL067W, strain YNK1, hits give low values 0.853 | locus YKL101W, strain HSL1, hits give low values 0.78 | locus YKL193C, strain SDS22, hits give low values 0.964 | locus YKL203C, strain TOR2, hits give low values 0.936 | locus YLR133W, strain CKI1, hits give low values 0.845 | locus YLR403W, strain SFP1, hits give low values 0.779 | locus YML070W, strain DAK1, hits give low values 0.78 | locus YMR001C, strain CDC5, hits give low values 0.955 | locus YMR205C, strain PFK2 (second series), hits give low values 0.836 | locus YMR277W, strain FCP1, hits give low values 0.956 | locus YNL006W, strain LST8, hits give low values 0.968 | locus YNL020C, strain ARK1, hits give low values 0.796 | locus YNL161W, strain CBK1, hits give low values 0.961 | locus YNL183C, strain NPR1, hits give low values 0.806 | locus YNL207W, strain RIO2, hits give low values 0.968 | locus YNL222W, strain SSU72, hits give low values 0.951 | locus YNL307C, strain MCK1 (second series), hits give low values 0.811 | locus YOL078W, strain AVO1, hits give low values 0.95 | locus YOL136C, strain PFK27, hits give low values 0.818 | locus YOR061W, strain CKA2, hits give low values 0.815 | locus YOR119C, strain RIO1, hits give low values 0.893 | locus YOR231W, strain MKK1, hits give low values 0.783 | locus YOR329C, strain SCD5, hits give low values 0.957 | locus YPL031C, strain PHO85, hits give low values 0.882 | locus YPL153C, strain RAD53, hits give low values 0.829 | locus YPL204W, strain HRR25, hits give low values 0.843 | locus YPL209C, strain IPL1, hits give low values 0.955 | locus YPR025C, strain CCL1, hits give low values 0.955 | locus YPR106W, strain ISR1, hits give low values 0.921 | locus YPR111W, strain DBF20, hits give low values 0.903 | strain NNK1, hits give low values 0.923 | strain TSCII, hits give low values 0.955
active: locus YHR030C, strain SLT2, hits give low values 0.568 | locus YKL048C, strain ELM1, hits give low values 0.793 | locus YLR113W, strain HOG1, hits give low values 0.674 | locus YPL256C, strain CLN2, hits give low values 0.792
